Hits are enriched below; roughly 4.1% of the tested compounds scored in any of these assays.
DAX1 inh-1: blocks DAX1 repression of SF-1 activated StAR promoter; HEK293T StAR-luciferase reporter, SF-1/DAX-1 repression relief; inhibition, % at 6.8 µM; hit rate 1.1% among 370,000;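 active = inhibition above the mean over all tested compounds plus 3 SD, cut at about 3.6% in these data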;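 also: 0% = DAX-1 cells with DMSO and 100% = cells lacking DAX-1 with DMSO; higher inhibition means more luminescence from relief of DAX-1 repression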
hgDAF12 agonist: agonists of H. glycines DAF-12 nuclear receptor. HEK293 GAL4-hgDAF12 UAS-luciferase reporter, agonist luminescence; normalized to butyrate control. hit rate 1.8% among 370,000. activation, % at 6.8 µM. AID 687014;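 active = activation above a cutoff set at the mean of all screened compounds plus 3 SD, cut at about 10% in these data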;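 also: 0% = DMSO wells and 100% = sodium butyrate wells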
DAX1 inh-2: NR0B1 (DAX1) inhibition; AID 504766; inhibition, % at 6.75 µM; HEK293 Gal4-DAX1 luciferase reporter, luminescence; hit rate 0.99% among 340,000;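 active = inhibition above the mean over all tested compounds plus 3 SD, cut at about 4.2% in these data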;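 also: 0% = DAX1-transfected cells with DMSO and 100% = empty-vector control cells with DMSO; inhibition shows as a rise in luminescence from relieved DAX1 repression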
Target sequence (P51843 207-470 limits assumed): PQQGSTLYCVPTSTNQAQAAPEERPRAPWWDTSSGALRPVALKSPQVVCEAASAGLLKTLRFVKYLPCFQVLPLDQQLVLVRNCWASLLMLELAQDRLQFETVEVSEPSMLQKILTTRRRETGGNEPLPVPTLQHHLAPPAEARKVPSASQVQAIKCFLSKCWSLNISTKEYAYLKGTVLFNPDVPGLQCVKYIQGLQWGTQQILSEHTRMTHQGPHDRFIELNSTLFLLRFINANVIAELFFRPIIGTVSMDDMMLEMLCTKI
hcDAF12 agonist: H. contortus DAF-12 activation, primary screen | activation, % at 6.8 µM | HEK293 hcDAF-12 lit1-tk-luc reporter, luminescence; 0% DMSO, 100% Δ7-dafachronic acid | hit rate 1.4% among 370,000;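 active = activation above the mean of all tested compounds plus 3 SD, cut at about 5.5% in these data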;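 also: 100% = response to 3 µM Δ7-dafachronic acid high control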
ssDAF12 agonist: S. stercoralis DAF-12 activation, primary screen; hit rate 1% among 370,000; activation, % at 6.8 µM; HEK293 ssDAF-12/GRIP1 lit1-tk-luc reporter, luminescence; % of 3 µM dafachronic acid response;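 active = activation above the mean over all tested compounds plus 3 SD, cut at about 0.9% in these data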;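 also: 0% = DMSO-only wells and 100% = 3 µM delta7-dafachronic acid wells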
The depositor's hits bear a star; x = no result given.

SMILES	DAX1 inh-1	hgDAF12 agonist	DAX1 inh-2	hcDAF12 agonist	ssDAF12 agonist
CN(C)C(=O)Oc1ccc(OC(=O)N(C)C)cc1	0	2	0	0	-1
Cc1cc([P+](=O)O)c(C)n1-c1ccc(Br)cc1	0	1	0	5	1.5*
CC(=O)C1=C(C)OC2=C(C(=O)CCC2)[C@@]12C(=O)N(C)c1ccccc12	-1	0	x	-1	-1
COc1ccc2[nH]c3c(c2c1)CCNC3C (stereo unspecified)	-1	-1	2	5.7*	0
O=C(CN1C(=O)[C@@H](Cc2ccc(O)cc2)N=C(c2ccccc2)c2ccccc21)NC1CCCCC1	-1	-2	x	-1	-1
O=C(Nc1nccs1)c1c(O)c2c(n(Cc3ccco3)c1=O)CCCC2	0	1	1	5	1.3*
CC[N+](C)(CC)CCCCOc1ccc2c(c1)C(=O)c1cc(OCCCC[N+](C)(CC)CC)ccc1-2	0	3	5.5*	-1	-2
Cc1ccccc1-n1c(O)c(/C=N/NC(=O)c2ccncc2)c(=O)[nH]c1=O	0	-1	4.4*	0	-1
CC(NC(=O)OC1CC2CCC1(C)C2(C)C)P(=O)(Oc1ccccc1)Oc1ccccc1 (stereo unspecified)	x	2	x	0	0
N#CCC[C@@H]1CC[C@]2(CCCN(Cc3ccncc3)C2)O1	0	-1	x	1	-1
Cc1c(N=Nc2c(O)n(-c3ccc(Br)cc3)c(=O)[nH]c2=O)c(=O)n(-c2ccccc2)n1C	1	-2	2	-1	-1
CC(=O)OC1CC(OC2C(O)CC(OC3C(O)CC(OC4CCC5(C)C(CCC6C5CCC5(C)C(C7=CC(=O)OC7)C(O)CC65O)C4)OC3C)OC2C)OC(C)C1OC1OC(CO)C(O)C(O)C1O (stereo unspecified)	-7	-15	-6	-4	-2
O=C(Cc1c[nH]c2ccccc12)NNCc1ccc(N(CCCl)CCCl)cc1	-1	1	1	4	49*
Cc1ccc(-n2c(/C=C/c3ccccn3)nc3ccccc3c2=O)cc1	0	0	-2	0	-1
COCCOC(=O)C1=C(N)OC(C)=C(C(=O)OC)C12C(=O)Nc1ccccc12 (stereo unspecified)	0	1	0	6.2*	0
COc1cc(C2c3cc4c(cc3CC3COC(=O)C32)OCO4)cc(OC)c1OC (stereo unspecified)	4.4*	-5	-3	-2	-1
Nc1ccc2c(c1)oc1ccccc12	2	11*	1	2	-1
c1ccc2c(CN3CCCCC3)c[nH]c2c1	1	3	-1	2	0
CCC(C)N1C(=O)/C(=C\c2cc3c4c(c2)CCCN4CCC3)C(=O)NC1=S (stereo unspecified)	0	2	0	0	-1
COc1cccc(OCc2cc(C(=O)N3C[C@H]4C[C@@H](C3)c3cccc(=O)n3C4)no2)c1	1	13*	3	5.6*	1.5*
O=c1[nH]c(=S)[nH]c(O)c1N=Nc1ccc(OC(F)F)cc1	2	4	4.4*	1	0
COc1ccc(OC)c(-n2c(O)c(/C=C3\C=Nc4ccccc43)c(=O)[nH]c2=O)c1	0	7	1	4	2.9*
OC12CCCCC1C(c1ccccc1)NCC2 (stereo unspecified)	0	4	4.3*	-1	-1
COc1ccc2c(c1)C(NC(C)=O)CCc1cc(OC)c(OC)c(OC)c1-2 (stereo unspecified)	3.9*	-3	1	0	0
COc1ccc(-n2c(=O)[nH]c3ccccc3c2=O)c(OC)c1	1	-3	0	-2	-1
SMILES	DAX1 inh-1	hgDAF12 agonist	DAX1 inh-2	hcDAF12 agonist	ssDAF12 agonist
Cc1cc(O)c2c(c1)C(=O)[C@@]13C(=C2O)C(=O)[C@H]2C(O)[C@@H]1[C@H]1C(O)[C@@H]3C(=O)C3=C(O)c4c(O)cc(C)cc4C(=O)[C@@]312 (stereo partly specified)	-5	-11	x	-3	-1
CC(C)OC(=O)C1C(c2ccc(I)cc2)CC2CCC1N2C (stereo unspecified)	0	-1	x	0	-2
CC(Cc1ccccc1)NC(=O)NC(C)Cc1ccccc1 (stereo unspecified)	2	13*	1	2	0
Brc1ccc2c(c1)-n1nncc1CNC2	0	3	x	-2	-1
Nc1ccc2ccccc2c1	1	0	1	5	0.9*
C=CCN1C[C@H](C)N(C(c2ccc(C(=O)N(CC)CC)cc2)c2cccc(OC)c2)CC1C (stereo partly specified)	0	0	x	3	-1

Screening results from PubChem.
